A selection: hits, their analogues and other compounds. The true share with any hit is near 15%.
SARS PLpro yeast: inhibitors of SARS-CoV papain-like protease in yeast; S. cerevisiae expressing SARS-CoV PLpro, growth rescue; Potency, µM (titrated, usually from 32.9 µM), without a hit: at the highest dose activity, positive = growth rescue, hits mostly activators; 0.19% of 330,000 active; calls by dose curve; further: potency means the concentration at half of the fitted maximal effect; 0% is about no effect; nearly all actives have a fitted effect of over 55% in size
HCV inh: inhibitors of hepatitis C virus infection; 3.4% of 340,000 active; Huh7.5.1 HCVcc-Cre infection, luciferase reporter, 44 h; Potency, µM (highest dose often 41.8 µM), for the others: at the highest dose activity change, negative = inhibition, hits mostly inhibitors; further: potency means the concentration at half of the fitted maximal effect; on the % scale 0 is the no-effect control and ±100 the full control effect
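Reporter virus HCVcc-Cre (~0.5 moi) infects cells exposed to compound; seeding density 1,000 cells/well with 4 h settling beforehand. Luminescence, 15 sec read, taken 44 h post-infection following a 15 min RT substrate incubation.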
Pf growth 48h: inhibits P. falciparum growth in the first generation, 48 h. Potency, µM (titrated, usually from 28.7 µM), inactives show at the top dose activity change, negative = inhibition, usual class: inhibitors. P. falciparum luciferase growth in erythrocytes, 48 h. 5.9% of 310,000 active; further: potency means the concentration at half of the fitted maximal effect; on the % scale 0 is the no-effect control and ±100 the full control effect
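Luminescence readout; reporter = integrated firefly luciferase in P. falciparum. RBC culture at 2% hematocrit, 0.1% parasitemia final, 37 C/5% CO2; decreased signal taken as growth inhibition.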
Pf growth 96h: P. falciparum growth inhibition at 96 hours. P. falciparum luciferase reporter growth, 96 h. Potency, µM (series often up to 28.7 µM), inactives show top-dose activity change, negative = inhibition, most hits filed as inhibitors. 6.9% of 320,000 active; further: potency means the concentration at half of the fitted maximal effect; on the % scale 0 is the no-effect control and ±100 the full control effect
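Plates of compound plus infected erythrocytes (2% hematocrit, 0.05% parasitemia final) incubate 96 hours, 37 C, 5% CO2. Detection reagent added; reduced luminescence from the parasites' luciferase reporter flags inhibition.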
HCMV inh: human cytomegalovirus inhibition | activity change, negative = inhibition, % at 57.5 µM | HFF cells, HCMV-luciferase reporter, 72 h; active compounds read low | 4.5% of 410,000 active; in the data active means activity change below about -60%; inconclusive means no clear call, values can overlap the other calls; inactive means above about -39%; further: on the % scale 0 is the no-effect control and ±100 the full control effect
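Inhibition of viral replication was scored as loss of reporter luminescence in HFFs infected with HCMV-luciferase (MOI 1 PFU/cell) for 72 h; compounds tested at 2 doses, normalized to buffer and Salinomycin controls.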
Sm TGR block: inhibitors of Schistosoma mansoni thioredoxin glutathione reductase. Q962Y6. purified TGR, DTNB reduction, TNB absorbance 405 nm. Potency, µM (titrated, usually from 114 µM), without a hit: at the top dose activity change, negative = inhibition, usual class: inhibitors. 3% of 360,000 active; further: potency means the concentration at half of the fitted maximal effect; on the % scale 0 is the no-effect control and ±100 the full control effect; nearly all actives have a fitted effect of over 60% in size
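TGR 20 nM + NADPH 100 uM (dispensed conc.), cpd preinc 15 min RT; start with NADPH (500 uM addition) then DTNB (15 mM addition). Kinetic TNB absorbance, 405 nm filter. Four-parameter Hill fit across titration.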
The depositor's hits bear a star; i = inactive; ? = inconclusive; nt = not tested or not shown; ! = a repeat was not active; [ ] = dose if it differs, or a comment. Unless noted, the call rests on the fitted dose curve; in most records, active means well fitted curve in the direction sought with a large enough effect; inconclusive means small, poorly fitted or top-dose-only effect, or another doubt; inactive means no such curve, though single readings can be large; an effect the other way counts as inactive or inconclusive.

SMILES	SARS PLpro yeast	HCV inh	Pf growth 48h	Pf growth 96h	HCMV inh	Sm TGR block
Nc1ccc2oc(Cc3ccc(Cl)cc3)nc2c1	nt	nt	nt	nt	-2.1	14.1µM*
COc1cc2ccccc2cc1C(=O)OCC(=O)N(CC(C)C)c1c(N)n(Cc2ccccc2)c(=O)[nH]c1=O	0.8%	?	10.4µM*	?	-31.9	-4.2%
Cc1ccc(C(=O)N2CCN(Cc3ccc4c(c3)OCO4)CC2)o1	3.0%	1.8%	5.7%	81.2%	-0.4	2.8%
CCN1C(=O)[C@H]2[C@@H](c3ccc(OC)cc3)N[C@]3(CCCN(Cc4ccc(F)cc4)C3=O)[C@H]2C1=O	nt	nt	nt	nt	-13.4	nt
COc1ccc(-c2cc(C(F)F)n3ncc(C(=O)N4CCN5CCCC5C4)c3n2)cc1 (configuration not stated)	2.4%	?	?	9.28µM*	2.3	?
Fc1ccc(NC(=S)N2CCCN(c3ccc(C(F)(F)F)cn3)CC2)c(F)c1	-3.3%	0.501µM*	10.4µM*	?	-79.8*	-12.3%
Cc1ccc2nc(CSc3nnc4ccccn34)cc(=O)n2c1	-0.7%	12.1%	47.8%	82.6%	13.6	-0.2%
COc1ccc(CC2=CC(=O)c3ccccc3C2=O)cc1	-23.1%	22.4µM*	?	6.4%	-96.6*	28.2µM*
COc1ccc(-c2nc3ccc(Br)cn3c2Cc2ccccc2)cc1OC	nt	nt	nt	nt	-65.1*	nt
C/C(=C\C(=O)c1ccccc1)NNC(=O)c1ccc(Cl)cc1	-1.0%	22.3%	-4.4%	0.0%	-73.3*	-27.1%
Cc1cc(-c2ccccc2)nc(N(C)NC(=O)C2CC2)c1S(C)(=O)=O	1.7%	6.0%	12.0%	-1.5%	-36.2	1.4%
CCCOc1ccc(CNC(=O)C2CCN(c3nc4ccccc4nc3C(F)(F)F)CC2)cc1	nt	nt	nt	nt	16.2	2.6%
CC(=O)Oc1oc(-c2ccccc2)nc1/C=N/c1ccccn1	-2.9%	21.6%	117.1%	?	5.4	28.2µM*
CCOc1cccc(C(=O)Nc2cccc(C(C)=O)c2)c1	-3.4%	-29.7%	119.9%	3.29µM*	54.2	-7.2%
N#Cc1c(Cl)nc(Cl)c2c1CCN(Cc1ccccc1)C2	2.2%	?	-16.0%	?	-5.0	35.5µM*
COc1cccc(CNC(=O)CCn2c(=O)c3cccn3c3ccc(F)cc32)c1OC	nt	nt	nt	nt	-28.7	-15.5%
COc1cccc(CCc2nnc(CCC(=O)N3CCCC3c3nccs3)o2)c1 (configuration not stated)	-0.2%	7.3%	-2.9%	5.86µM*	18.0	4.6%
O=C(Nc1ccccc1C(=O)Nc1ccccc1C(=O)O)c1ccccc1	-7.1%	-28.0%	nt	?	-60.2*	-1.7%
CCc1ccccc1NC(=O)CSc1nc2c(oc3ccccc32)c(=O)n1-c1ccccc1	nt	nt	nt	nt	-30.3	4.7%
CC1CC(C)(O)CC(C(O)CC2CC(=O)NC(=O)C2)C1=O (configuration not stated)	nt	?	nt	nt	-74.8*	nt
CCn1c(SCC(=O)Nc2cc(C(C)(C)C)nn2-c2ccccc2)nnc1-c1cccs1	10.2%	15.8µM*	-13.2%	?	-25.4	-9.8%
C=CCn1c(SCC(=O)NCC2CCCO2)nnc1-c1ccncc1 (configuration not stated)	0.2%	42.0%	4.0%	8.3%	-5.6	-4.0%
COc1ccc(-c2nc(CS(=O)CC(=O)NCc3ccccc3Cl)c(C)o2)cc1OC (configuration not stated)	nt	nt	nt	nt	-7.8	-21.0%
CCOc1cccc(C(=O)NC(=S)Nc2cccc(C)c2)c1	?	6.5%	45.6%	?	-98.6*	?
COc1ccc(S(=O)(=O)NN(C)C)cc1N(C)S(=O)(=O)c1ccc(Cl)cc1	-3.1%	5.2%	12.4%	0.0%	-63.8*	5.0%
SMILES	SARS PLpro yeast	HCV inh	Pf growth 48h	Pf growth 96h	HCMV inh	Sm TGR block
COC(=O)c1cccc(CN2C(=O)C(C)Sc3ccc(C(C)=O)cc32)c1 (configuration not stated)	nt	nt	nt	nt	34.6	nt
CN(CC(=O)Nc1ncn[nH]1)S(=O)(=O)c1cc(Cl)ccc1Cl	-4.8%	0.0%	10.4µM*	-1.6%	-25.2	-5.9%
N=c1c2c(ncn1Cc1ccco1)Oc1cc(O)ccc1C2c1ccccc1 (configuration not stated)	1.1%	?	11.7µM*	?	-17.0	?
COc1ccc(C(=O)N2CCN(CC(=O)N3CCOCC3)CC2)cc1	3.5%	-56.4%	18.0%	4.65µM*!	-6.3	-15.6%
CCc1ccc(NC(=O)CSc2nc3cc(C(=O)OC)ccc3c(=O)n2Cc2ccco2)cc1	-4.5%	12.6%	33.6%	-12.0%	13.7	-6.0%
O=C(OCc1ccccc1Cl)c1cc([N+](=O)[O-])ccc1N1CCOCC1	nt	?	nt	nt	14.6	nt
COc1ccc(CNC(=O)c2cccc3c(-c4cccc(C(N)=O)c4)coc23)cc1OC	nt	nt	nt	nt	-93.8*	nt
Oc1ccccc1Cl	-1.0%	2.9%	nt	nt	0.0	nt
Cc1cccc(C(=O)NCC(=O)NCCCSc2ccccc2)c1	-1.7%	13.2%	-8.3%	10.8%	-17.2	-8.0%
C[C@H](O)[C@@H]1CN2CCc3c([nH]c4ccccc34)[C@@H]2C[C@@H]1N(C)C(=O)NC1CCCCC1	nt	nt	nt	nt	24.2	nt
CC(C)C1C(c2ccccc2)NC(c2ccccc2)CC1(O)c1ccc(F)cc1 (configuration not stated)	-0.3%	?	4.15µM*	?	-3.5	8.2%
CCCCCCN1C[C@H](O)[C@@H](n2cc(C3CC3)nn2)C[C@@H]1c1ccc(C)cc1	nt	nt	nt	nt	-7.1	nt
Cc1csc(SCC(=O)Nc2cccc3nsnc23)n1	-3.6%	-55.9%	52.4%	?	-74.7*	?
COc1ccc(CCNC(=S)Nc2ccc(OC)cc2)cc1	23.9%	-12.6%	-19.4%	-20.8%	-66.1*	-19.1%
Cc1ccccc1Cn1cccc(C(=O)Nc2nc3ccccc3s2)c1=O	nt	nt	nt	nt	-71.4*	4.8%
Cc1cccc(CN2C(=O)CN=C(c3ccccc3)c3ccccc32)c1	nt	nt	nt	nt	?	3.1%
Cc1ccccc1NC(=S)NCC1CCN(C(C)c2ccccc2)C1 (configuration not stated)	2.0%	-5.9%	7.8%	0.0%	?	-28.6%
Cc1cc2oc(=O)cc(Cn3ncc(Cl)c(Cl)c3=O)c2cc1Cl	1.6%	11.2µM*	?	?	nt	3.55µM*
Cc1cc(C)n2nc(C)c(-c3ccc(Cl)cc3)c2n1	-10.5%	11.2µM*	-5.7%	7.4%	-17.5	-17.6%
CCNC(=S)N/N=C/c1cccc(/C=N/NC(=S)NCC)c1	-0.1%	5.9%	18.7%	0.1%	-36.6	-24.3%
CCOC(=O)N1C/C(=C\c2ccccc2)C(=O)/C(=C/c2ccccc2)C1	-1.1%	7.8%	4.65µM*	?	-101.3*	-22.6%
